# Data: PubChem BioAssay AID1159580 (chemical genetic matrix, 2015)
# “And” between values parts separate entries of the source, which are not always exact repeats. Identical values can stand only once. About 2,000 (36%) of roughly 5,500 compounds were called active. Inconclusive results (about 18%) are left out. Rule as the data show it: active = normalized growth mostly below about 0.91 (no sharp cut-off); inconclusive = no clear call, values can overlap the other calls; inactive = mostly above about 0.92. The list shows a part of the results.
# Assay: chemical genetic growth profiling, strain panel (AID 1159580);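 also: tested at 20 µM; growth read once vehicle control cultures reached saturation at 30 °C; 1 = growth at the plate median or of vehicle wells; lower values mean less growth of the strain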
# Conditions: S. cerevisiae deletion strains, growth OD
structure (smiles),measurement,setting,value
COc1c(C)c2c(c(O)c1C/C=C(\C)CCC(=O)O)C(=O)OC2,normalized growth,"locus YAL013W, strain DEP1, stronger effect = lower value",0.84 (active)
same,normalized growth,"locus YAL021C, strain ccr4, stronger effect = lower value",0.556 (active)
same,normalized growth,"locus YAL026C, strain drs2, stronger effect = lower value",0.323 (active)
same,normalized growth,"locus YAL030W, strain snc1, stronger effect = lower value",0.621 (active)
same,normalized growth,"locus YBL061C, strain skt5, stronger effect = lower value",0.712 (active)
same,normalized growth,"locus YBR009C, strain hhf1, stronger effect = lower value",0.417 (active)
same,normalized growth,"locus YBR021W, strain FUR4, stronger effect = lower value",1.07 (inactive)
same,normalized growth,"locus YBR023C, strain chs3, stronger effect = lower value",0.602 (active)
same,normalized growth,"locus YBR171W, strain sec66, stronger effect = lower value",0.945 (inactive)
same,normalized growth,"locus YBR229C, strain ROT2, stronger effect = lower value",0.973 (inactive)
same,normalized growth,"locus YBR231C, strain swc5, stronger effect = lower value",0.386 (active)
same,normalized growth,"locus YBR279W, strain paf1, stronger effect = lower value",0.613 (active)
same,normalized growth,"locus YCL011C, strain gbp2, stronger effect = lower value",0.47 (active)
same,normalized growth,"locus YCL016C, strain dcc1, stronger effect = lower value",0.518 (active)
same,normalized growth,"locus YCL029C, strain bik1, stronger effect = lower value",0.723 (active)
same,normalized growth,"locus YCL069W, strain vba3, stronger effect = lower value",0.395 (active)
same,normalized growth,"locus YCR088W, strain abp1, stronger effect = lower value",0.508 (active)
same,normalized growth,"locus YDL005C, strain med2, stronger effect = lower value",0.915 (inactive)
same,normalized growth,"locus YDL035C, strain GPR1, stronger effect = lower value",0.789 (active)
same,normalized growth,"locus YDL040C, strain nat1, stronger effect = lower value",0.758 (active)
same,normalized growth,"locus YDL074C, strain BRE1, stronger effect = lower value",0.498 (active)
same,normalized growth,"locus YDL101C, strain DUN1, stronger effect = lower value",0.95 (inactive)
same,normalized growth,"locus YDL134C, strain PPH21, stronger effect = lower value",0.876 (active)
same,normalized growth,"locus YDL185W, strain tfp1, stronger effect = lower value",0.185 (active)
same,normalized growth,"locus YDL192W, strain arf1, stronger effect = lower value",0.737 (active)
same,normalized growth,"locus YDR001C, strain nth1, stronger effect = lower value",0.604 (active)
same,normalized growth,"locus YDR069C, strain doa4, stronger effect = lower value",0.713 (active)
same,normalized growth,"locus YDR101C, strain arx1, stronger effect = lower value",0.668 (active)
same,normalized growth,"locus YDR137W, strain rgp1, stronger effect = lower value",0.345 (active)
same,normalized growth,"locus YDR150W, strain NUM1, stronger effect = lower value",0.997 (inactive)
same,normalized growth,"locus YDR159W, strain sac3, stronger effect = lower value",0.401 (active)
same,normalized growth,"locus YDR162C, strain NBP2, stronger effect = lower value",0.77 (active)
same,normalized growth,"locus YDR195W, strain ref2",1.09 (inactive)
same,normalized growth,"locus YDR297W, strain sur2, stronger effect = lower value",0.664 (active)
same,normalized growth,"locus YDR318W, strain mcm21, stronger effect = lower value",0.625 (active)
same,normalized growth,"locus YDR334W, strain swr1, stronger effect = lower value",0.341 (active)
same,normalized growth,"locus YDR335W, strain msn5, stronger effect = lower value",0.549 (active)
same,normalized growth,"locus YDR388W, stronger effect = lower value",0.75 (active)
same,normalized growth,"locus YDR392W, strain spt3, stronger effect = lower value",0.0934 (active)
same,normalized growth,"locus YDR502C, strain sam2, stronger effect = lower value",0.666 (active)
same,normalized growth,"locus YEL003W, strain gim4, stronger effect = lower value",0.539 (active)
same,normalized growth,"locus YEL037C, strain rad23, stronger effect = lower value",0.451 (active)
same,normalized growth,"locus YEL061C, strain CIN8 (second series), stronger effect = lower value",0.368 (active)
same,normalized growth,"locus YEL061C, strain CIN8, stronger effect = lower value",0.863 (active)
same,normalized growth,"locus YER015W, strain faa2, stronger effect = lower value",0.667 (active)
same,normalized growth,"locus YER016W, strain bim1, stronger effect = lower value",0.761 (active)
same,normalized growth,"locus YER110C, stronger effect = lower value",1.02 (inactive)
same,normalized growth,"locus YER111C, strain swi4, stronger effect = lower value",0.662 (active)
same,normalized growth,"locus YER155C, strain BEM2 (second series), stronger effect = lower value",0.363 (active)
same,normalized growth,"locus YER155C, strain BEM2, stronger effect = lower value",0.781 (active)
same,normalized growth,"locus YER167W, strain BCK2, stronger effect = lower value",0.582 (active)
same,normalized growth,"locus YFR010W, strain ubp6, stronger effect = lower value",0.384 (active)
same,normalized growth,"locus YGL078C, strain dbp3, stronger effect = lower value",0.349 (active)
same,normalized growth,"locus YGL086W, strain mad1, stronger effect = lower value",0.759 (active)
same,normalized growth,"locus YGL167C, strain pmr1, stronger effect = lower value",0.666 (active)
same,normalized growth,"locus YGL173C, strain kem1, stronger effect = lower value",0.82 (active)
same,normalized growth,"locus YGL227W, strain vid30, stronger effect = lower value",0.494 (active)
same,normalized growth,"locus YGL240W, strain doc1, stronger effect = lower value",0.95 (inactive)
same,normalized growth,"locus YGL248W, strain PDE1, stronger effect = lower value",0.861 (active)
same,normalized growth,"locus YGL253W, strain hxk2, stronger effect = lower value",0.437 (active)
same,normalized growth,"locus YGR078C, strain PAC10, stronger effect = lower value",0.808 (active)
same,normalized growth,"locus YGR135W, strain pre9, stronger effect = lower value",0.874 (active)
same,normalized growth,"locus YGR229C, strain SMI1, stronger effect = lower value",0.608 (active)
same,normalized growth,"locus YGR252W, strain gcn5, stronger effect = lower value",1.01 (inactive)
same,normalized growth,"locus YHR013C, strain ard1, stronger effect = lower value",0.533 (active)
same,normalized growth,"locus YHR027C, strain rpn1, stronger effect = lower value",0.699 (active)
same,normalized growth,"locus YHR030C, strain SLT2, stronger effect = lower value",0.974 (inactive) and 0.154 (active)
same,normalized growth,"locus YHR079C, strain IRE1 (second series), stronger effect = lower value",0.536 (active)
same,normalized growth,"locus YHR079C, strain IRE1, stronger effect = lower value",0.165 (active)
same,normalized growth,"locus YHR094C, strain hxt1, stronger effect = lower value",0.734 (active)
same,normalized growth,"locus YHR129C, strain ARP1, stronger effect = lower value",0.869 (active)
same,normalized growth,"locus YHR142W, strain chs7, stronger effect = lower value",0.33 (active)
same,normalized growth,"locus YHR200W, strain rpn10, stronger effect = lower value",0.889 (active)
same,normalized growth,"locus YIL066C, strain RNR3, stronger effect = lower value",0.835 (active)
same,normalized growth,"locus YIL073C, strain SPO22, stronger effect = lower value",0.794 (inactive)
same,normalized growth,"locus YIL125W, strain kgd1, stronger effect = lower value",0.238 (active)
same,normalized growth,"locus YIR030C, strain dcg1, stronger effect = lower value",0.745 (active)
same,normalized growth,"locus YJL092W, strain hpr5, stronger effect = lower value",0.505 (active)
same,normalized growth,"locus YJL095W, strain BCK1 (second series), stronger effect = lower value",0.714 (active)
same,normalized growth,"locus YJL095W, strain BCK1, stronger effect = lower value",0.755 (active) and 0.169 (active)
same,normalized growth,"locus YJL115W, strain asf1, stronger effect = lower value",0.593 (active)
same,normalized growth,"locus YJL129C, strain trk1, stronger effect = lower value",0.686 (active)
same,normalized growth,"locus YJL134W, strain LCB3, stronger effect = lower value",0.976 (inactive)
same,normalized growth,"locus YJL154C, strain vps35, stronger effect = lower value",0.596 (active)
same,normalized growth,"locus YJL164C, strain tpk1, stronger effect = lower value",0.469 (active)
same,normalized growth,"locus YJL166W, strain qcr8, stronger effect = lower value",0.641 (active)
same,normalized growth,"locus YJL168C, strain set2, stronger effect = lower value",0.979 (inactive)
same,normalized growth,"locus YJL187C, strain SWE1 (second series), stronger effect = lower value",0.749 (active)
same,normalized growth,"locus YJR043C, strain POL32, stronger effect = lower value",0.906 (inactive)
same,normalized growth,"locus YJR066W, strain TOR1, stronger effect = lower value",0.0708 (active)
same,normalized growth,"locus YJR075W, strain HOC1, stronger effect = lower value",0.772 (active)
